Screens (PubChem BioAssay)
ssDAF-12 act – activates DAF-12 receptor from parasite S. stercoralis; HEK293 ssDAF-12/GRIP1 lit1-tk-luc reporter, luminescence; % of 3 µM dafachronic acid response; activation, % at 6.8 µM; hit rate 1% among 370,000; AID 652126;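 active = activation above the mean over all tested compounds plus 3 SD, cut at about 0.9% in these data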
hcDAF-12 act – H. contortus DAF-12 activation, primary screen; HEK293 hcDAF-12 lit1-tk-luc reporter, luminescence; 0% DMSO, 100% Δ7-dafachronic acid; activation, % at 6.8 µM; hit rate 1.4% among 370,000; AID 652067;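 active = activation above the mean of all tested compounds plus 3 SD, cut at about 5.5% in these data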
GAA850 FXN act – activators of GAA850 frataxin (FXN) promoter; activation, % at 6 µM; hit rate 0.56% among 360,000; AID 540364; HEK293 lucGAA850 FXN promoter luciferase reporter, 24 h; percent of 10 µM SAHA response;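 active = activation above the average of all compounds screened plus 3 SD, cutoff fixed separately per campaign, cut at about 7.5% in these data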
DAX1 inh-1 – inhibitors of DAX1 repression of SF-1 activated StAR promoter; HEK293T StAR-luciferase reporter, SF-1/DAX-1 repression relief; inhibition, % at 6.8 µM; hit rate 1.1% among 370,000; AID 652010;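 active = inhibition above the mean over all tested compounds plus 3 SD, cut at about 3.6% in these data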;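 note: higher inhibition means more luminescence from relief of DAX-1 repression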
DAX1 inh-2 – NR0B1 (DAX1) inhibition; P51843; HEK293 Gal4-DAX1 luciferase reporter, luminescence; inhibition, % at 6.75 µM; hit rate 0.99% among 340,000; AID 504766;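 active = inhibition above the mean over all tested compounds plus 3 SD, cut at about 4.2% in these data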;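 note: inhibition shows as a rise in luminescence from relieved DAX1 repression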
Target sequence (P51843 207-470 limits assumed): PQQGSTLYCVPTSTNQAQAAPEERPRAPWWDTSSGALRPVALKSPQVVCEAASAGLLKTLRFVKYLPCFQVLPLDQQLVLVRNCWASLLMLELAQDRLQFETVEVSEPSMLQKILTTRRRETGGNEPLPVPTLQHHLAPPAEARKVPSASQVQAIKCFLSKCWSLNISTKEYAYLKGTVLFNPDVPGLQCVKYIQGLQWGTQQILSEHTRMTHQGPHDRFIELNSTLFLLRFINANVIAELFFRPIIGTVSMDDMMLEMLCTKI
hgDAF-12 ag – hgDAF-12 agonism, primary luciferase screen; AID 687014; HEK293 GAL4-hgDAF12 UAS-luciferase reporter, agonist luminescence; normalized to butyrate control; activation, % at 6.8 µM; hit rate 1.8% among 370,000;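 active = activation above a cutoff set at the mean of all screened compounds plus 3 SD, cut at about 10% in these data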
Large screens that a line does not name were inactive. This is a sample that favours compounds with a hit; in the whole collection about 4.5% have one here.

O=C(NCC(=O)N(CCN1CCOCC1)C(C(=O)NC1CCCC1)c1cccs1)c1ccco1 (stereo not drawn)	DAX1 inh-2 4.7
CN(CC(=O)N1CCN(c2ncccn2)CC1)S(=O)(=O)c1ccc(Cl)cc1	ssDAF-12 act 2.2
Clc1ccc(C2Nc3ccccc3-n3cccc32)cc1 (stereo not drawn)	ssDAF-12 act 1.1
Cn1nc(NC(=O)C(F)(F)F)c2ncc(-c3ccc(Cl)cc3)nc21	DAX1 inh-2 4.2
COc1ccc(NC(=O)C/C(C)=N/NC(=O)c2cnccn2)c(OC)c1	none
CCOC(=O)CSc1nc2cc(C)ccc2cc1C#N	hgDAF-12 ag 11
COc1ccc(/[N+]([O-])=C/c2ccoc2)cc1	hgDAF-12 ag 10.9
CC1(C)Cc2c(cnn2-c2ccc(F)cc2)C(NC(=O)C2CCC2)C1 (stereo not drawn)	DAX1 inh-1 4.3
O=C(Nc1ccc2c(c1)OCCO2)c1ccccc1	none (no result: ssDAF-12 act, hcDAF-12 act, DAX1 inh-1, hgDAF-12 ag)
NNc1nc(-c2ccccc2)cs1	hcDAF-12 act 6.0
N#Cc1c(-c2ccccc2)cc2nc3ccccc3n2c1N	DAX1 inh-2 4.3
COc1ccccc1/C=C/C=N/NC(=O)c1ccccn1	DAX1 inh-1 4.1, hgDAF-12 ag 12.9
CCOc1ccccc1NC(=O)C1CCC(CNc2c(N3CCCCC3)c(=O)c2=O)CC1 (stereo not drawn)	none
Cc1ccc(C)c(OCC(=O)Nc2nonc2NC(=O)COc2cc(C)ccc2C)c1	DAX1 inh-2 5.3
CCc1ccc(N(C(=O)Cn2nnc(-c3ccccc3)n2)C(C(=O)NC2CCCCC2)c2ccccn2)cc1 (stereo not drawn)	hcDAF-12 act 6.5
CCOc1cc(/C=N/Nc2ccccc2Cl)ccc1OCC(=O)O	hcDAF-12 act 6.3
CCC(=O)NNc1nc2c(F)cc(F)cc2s1	ssDAF-12 act 1.1
COc1ccc(C(=O)/C=C/c2ccc(OC3CSC3)cc2)cc1OC	none
CC(=O)Nc1ccccc1C(F)(F)F	DAX1 inh-2 4.3
COc1ccc(NC(=O)C(c2cc3c(cc2[N+](=O)[O-])OCO3)N(C)Cc2ccccc2)cc1 (stereo not drawn)	hcDAF-12 act 5.8
O=C(Cn1cnc2sc(-c3ccccc3)cc2c1=O)N1CCOCC1	none
COc1ccc(C2c3[nH]c4ccccc4c3C[C@H]3C(=O)N(c4ccccc4C(=O)NCCN4CCOCC4)C(=O)N23)cc1 (stereo partly drawn)	none
CC(C)C[C@@H]1COc2cc(Br)ccc2S(=O)(=O)N1Cc1cn(CCC2OCCCO2)nn1	none (no result: GAA850 FXN act, DAX1 inh-2)
COc1ccc(CC2(CO)CCN(Cc3cnn(C)c3C)CC2)cc1	DAX1 inh-2 4.9
CCOc1cc(/C=N/Nc2cccc(C(=O)O)c2)ccc1OC(=O)c1ccccc1	ssDAF-12 act 1.1
O=C(NCc1ccco1)O[C@@H]1CC[C@@]23CCCN2C(=O)CCC[C@H]3C1	none (no result: GAA850 FXN act, DAX1 inh-1, DAX1 inh-2)
COC(=O)C[C@H]1CC[C@@H]2[C@H](COc3ccc(NC(=O)NCc4ccccc4)cc3C(=O)N2C)O1	none (no result: GAA850 FXN act, DAX1 inh-2)
O=C(NCCCN1CCOCC1)c1ccc2ccccc2c1	none
CCCN1CCCCC(NC(=O)c2ccc(F)c(F)c2)C1=O (stereo not drawn)	none (no result: GAA850 FXN act, DAX1 inh-2)
Cc1c(C)c2ccc(OCC(=O)Nc3ccccn3)cc2oc1=O	none
CN(C)/C=N/c1ncnc2c1cnn2-c1ccc(C(F)(F)F)cn1	hgDAF-12 ag 10.9
O=C(Cc1noc2ccccc12)Nc1ccccn1	hgDAF-12 ag 11
CCCCn1c(CN2CCOCC2)nc2c1c(=O)n(C)c(=O)n2C	hgDAF-12 ag 10.8
COc1ccccc1NC(=O)C/C(C)=N/NC(=O)C12CC3CC(CC(C3)C1)C2	none
O=C1C2C(c3ccccc3)C=CC(c3ccccc3)C2C(=O)N1c1ccccn1 (stereo not drawn)	none
CCOc1cc(/C=N/Nc2nc(Nc3ccccc3)nc(N3CCCCC3)n2)ccc1OCC(=O)O	none
COc1cc(/C=N/NC(=O)COc2ccc(C)cc2)ccc1OC(=O)c1cccs1	ssDAF-12 act 0.9
